Vaccinia pol inh: blocks vaccinia virus processive DNA synthesis; in vitro processive DNA synthesis, absorbance read-out; stronger effect = lower value; normalized absorbance, % (no concentration beside the values); actives 0.94% (n = 46,000); AID 493162; in the data active = normalized absorbance mostly below about 85%, no sharp cut-off; inactive = mostly above about 86%
Numbers without * were called inactive. This is one part of a sample in which hits are shown more often than they occur.

SMILES	Vaccinia pol inh
O=S(=O)(/C=C/c1ccccc1)Nc1ccc(F)cc1	76*
c1ccc2sc(CCc3nc4ccccc4s3)nc2c1	98
COC(=O)C1=C(NC(=O)c2ccc3c(c2)OCO3)CCS1	102
O=c1[nH][nH]c(=O)n1CCCc1cc2cccc3ccc4cccc1c4c32	63*
COC(=O)c1ccc(S(=O)(=O)N2CCc3ccccc32)n1C	110
O=C(COC(=O)Cc1cccc2ccccc12)NCc1ccc(F)cc1	88
Cc1ccc(S(=O)(=O)N2CCCCC2)cc1C	99
Cc1cccc2sc(NN)nc12	61*
O=C(c1cnn2c3c(cnc12)CCCCC3)N1CCCCC1	104
CCNc1nc(SCC(=O)NC(=O)NCc2ccccc2)nc2sc3c(c12)CCN(C)C3	94
O=C(/C=C/c1cccs1)Nc1ccc(-c2nnc3n2CCCCC3)cc1	105
O=C(COc1ccc2c(C(F)(F)F)cc(=O)oc2c1)N1CCc2ccccc21	100
Oc1ccc(N=Cc2ccccc2)cc1-c1nc2ccccc2s1	84*
COc1ccccc1C(=O)OCC(=O)c1ccccc1F	89
COC(CN(C)C(=O)c1cc2c(C)nc3ccccc3c2o1)OC	96
CCCCN1CCN(c2nc(-c3ccccc3)c3cc(C)ccc3n2)CC1	100
COC(=O)C(N=Cc1ccccc1)c1ccccc1 (centres undefined)	105
CC1CCCCN1C(=O)CSc1nnc(-c2ccccc2)o1 (centres undefined)	95
CC(CBr)(NS(=O)(=O)c1ccccc1)c1ccccc1 (centres undefined)	65*
COC(=O)CN1C(=O)C(=Cc2ccc(N(C)C)cc2)SC1=S	100
O=C(Nc1cc(C(F)(F)F)ccc1N1CCCC1)Nc1cccc2ccccc12	126
COc1ccc(CCNC(=O)NC2(C(F)(F)F)Oc3ccccc3O2)cc1OC	95
CCN1CCCC1CNC(=O)c1ccc2c(c1)sc1nc(-c3cccc(OC)c3)cn12 (centres undefined)	47*
Cc1nc2c3ccccc3nc(NN3C(=O)CCC3=O)n2n1	102
CN1CCc2c(-c3cccs3)nc(OCc3ccccc3Br)c(C#N)c2C1	46*
SMILES	Vaccinia pol inh
CN(C)Cc1c2ccccc2cc2ccccc12	47*
CC(Nc1cc(C)ccn1)=C(C#N)C#N	63*
COC(=O)C(NC(=O)Nc1ccccc1)C(C)C (centres undefined)	101
CCOc1cc(/C=C2\C(=O)Nc3ccccc32)ccc1O	101
CN(C)CCCn1cc(C2=C(c3c[nH]c4ccccc34)C(=O)NC2=O)c2ccccc21	68*
O=C(/C=C/c1ccc(Br)o1)Nc1nccs1	101
CC(=O)Nc1c(C(=O)O)oc2ccc(Br)cc12	100
O=C1CNC(=O)N1/N=C/c1cccc2ccccc12	100
Cc1ccc(-c2c[n+](-c3c4n(n(-c5ccccc5)c3=O)CCCCC4)c(C)n2C)cc1	100
N#Cc1ccccc1N=Cc1cccc(O)c1O	86*
Oc1ccc(-c2n[nH]c(C(F)(F)F)c2-c2cnn(-c3ccccc3)c2)c(O)c1	101
O=C(O)/C=C/c1ccc(-c2cccc(C(F)(F)F)c2)o1	100
CCOC(=O)N(c1ccccc1)S(=O)(=O)c1ccccc1C	100
O=C(Nc1cccc(F)c1)c1cccc2c1C(=O)N(Cc1cccnc1)C2	104
COc1ccc(C(=O)/C=C2/NCC3c4ccccc4CCN3C2=O)cc1 (centres undefined)	91
CCOC(=O)CN(C)c1nc(-c2ccccc2)cs1	99
OCCOc1ccc(Br)cc1OCCO	96
CC1CCCC(C)N1CCNc1nc2ccccc2c2nc(-c3ccccc3)nn12 (centres undefined)	59*
Cc1ccnc(NC(=O)c2cc(-c3ccc(C)c(C)c3)n[nH]2)c1	92
O=C(O)c1cn2ccccc2c1C(=O)O	97
Cc1cccc(NCc2csc(-c3ccccc3)n2)c1	94
Cc1ccc(C)n1C(CC(=O)O)c1ccc(F)cc1 (centres undefined)	82
Cn1c(CO)nc2cc(Cl)ccc21	101
O=C(Nc1nc2ccccc2[nH]1)c1cc(F)c(F)cc1Cl	101
C1CCN2C[C@H]3C[C@H](CN4CCCC[C@@H]34)[C@H]2C1	101
SMILES	Vaccinia pol inh
O=C(CSc1ccccc1Cl)NC1CCCCCC1	104
O=C(NCCN1CCCCCC1)c1ccc2c(c1)ncn2C1CCCCC1	97
CCOC(=O)/C=C(/C)Nc1nonc1NC(C)=O	100
Cc1cc(N(C)Cc2ccccc2)nc2cc(O)ccc12	77*
CCN1CCc2c(OCc3ccc(Cl)cc3)cccc2C1=O	89
COc1ccc(/C(O)=C/c2nc3ccc(C(=O)N4CCOCC4)cc3[nH]c2=O)cc1OC	80
Nc1ccc(Br)cc1-c1nc2ccccc2s1	104
c1ccc(-c2nc3cc(NCc4cccnc4)ccc3o2)cc1	100
Clc1ccc2oc(-c3ccccc3)cc(=NCCCN3CCOCC3)c2c1	44*
CN(C)c1ccc(C(=NO)c2ccc(N(C)C)cc2)cc1	100
CC1Sc2cc(S(=O)(=O)C(C)CC(=O)N3CCc4ccccc43)ccc2NC1=O (centres undefined)	98
Fc1cc(Br)ccc1N=Cc1ccccn1	110
CCC(C)N(Cc1cn(CC)c2ccccc12)C(=S)Nc1ccc(C)cc1 (centres undefined)	102

High-throughput results (PubChem)
